{"source": "PubChem BioAssay (Tox21)", "note": "Records with an inconclusive call do not appear. The source made the active and inactive calls. Calls follow the shape of the dose curve; as a rule, active = well fitted activation curve with a large enough effect in the repeat runs; inconclusive = weak or mixed curves; inactive = flat fitted curve, though single readings scatter. % is scaled to controls: 0 for no effect and ±100 for the full control effect; potency is read from the fitted curve at half-maximal effect."}
{"molecular_target": "Nuclear receptor subfamily 1 group I member 2 (Homo sapiens) (UniProt O75469)", "test": "Human pregnane X receptor (PXR) activation by small molecules, qHTS assay (AID 1346985); also: nearly all actives have a fitted effect of over 40% in size", "settings": "DPX-2 HepG2 CYP3A4-luciferase, 24 h; series mostly up to 38.3 µM; activation: at the top concentration", "method_in_brief": "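DPX-2 cells (HepG2 co-transfected with a PXR response element and a CYP3A4-promoter luciferase construct) were seeded at 2,000 per well, rested 5 hr at 37C, then exposed to DMSO-dissolved compounds for 24 hr. Activation was read as luciferase luminescence.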"}
{"smiles": "CN(Cc1ccccc1)Cc1ccccc1", "activation": "-8.55% (inactive)"}
{"smiles": "CC(=O)OCC(=O)[C@@]1(O)CC[C@H]2[C@@H]3C[C@H](C)C4=CC(=O)C=C[C@]4(C)[C@H]3[C@@H](O)C[C@@]21C", "activation": "13.2% (inactive)"}
{"smiles": "C=C1C(CCl)(CCl)C2(Cl)C(Cl)C(Cl)C1(Cl)C2(Cl)Cl", "note": "(stereo not given)", "Potency": "15.8 µM (active)"}
{"smiles": "O=C1CCC(c2ccccc2)(C2CCN(Cc3ccccc3)CC2)C(=O)N1", "note": "(stereo not given)", "Potency": "5.62 µM (active)"}
{"smiles": "CCOC(=O)[C@H](CCc1ccccc1)N[C@@H](C)C(=O)N1[C@H](C(=O)O)C[C@H]2CCCC[C@@H]21", "activation": "14.1% (inactive)"}
{"smiles": "O=P(O)(O)CP(=O)(O)O", "activation": "15.4% (inactive)"}
{"smiles": "CCC(=O)OC(OP(=O)(CCCCc1ccccc1)CC(=O)N1C[C@H](C2CCCCC2)C[C@H]1C(=O)O)C(C)C", "note": "(stereo not given in full)", "activation": "12.6% (inactive)"}
{"smiles": "CC[N+](CC)(CC)CCC(O)(c1ccccc1)C1CCCCC1", "note": "(stereo not given)", "activation": "-2.44% [at 17.1 µM] (inactive)"}
{"smiles": "CC1CCCC(C)N1NC(=O)c1ccc(Cl)c(S(N)(=O)=O)c1", "note": "(stereo not given)", "activation": "6.65% [at 17.1 µM] (inactive)"}
{"smiles": "CC[C@H]1OC(=O)C[C@@H](O)[C@H](C)[C@@H](O[C@@H]2O[C@H](C)[C@@H](O)[C@H](N(C)C)[C@H]2O)[C@@H](CCN2C[C@H](C)C[C@H](C)C2)C[C@@H](C)C(=O)/C=C/C(C)=C/[C@@H]1CO[C@@H]1O[C@H](C)[C@@H](O)[C@@H](OC)[C@H]1OC", "activation": "-0.637% (inactive)"}
